Pf Dd2 growth – inhibitors of Plasmodium falciparum Dd2 growth. P. falciparum Dd2 growth, SYBR Green, 72 h. Potency, µM (highest dose often 28.9 µM), without a hit: at the highest dose activity, negative = inhibition, usual class: inhibitors. 4.3% of 120,000 active. AID 1347417; active = well fitted inhibition curve with a large enough effect;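 also: plate controls were DMSO vehicle for no effect and reference drug for full effect; nearly all actives have a fitted effect of over 65% in size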
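Infected erythrocytes (Dd2, 0.3% parasitemia, 2.5% hematocrit final) are added to compound in RPMI-1640/Albumax II medium, grown 72 h at 37C in low oxygen, then lysed with saponin/Triton-X containing SYBR Green and read by fluorescence.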
* marks the source's active call; other numbers are inactive results; i = inactive; ! = not active in a repeat; [ ] = another dose, or the depositor's remark. Only a selection was taken, and hits are over-represented in it overall. Potency is read from the fitted curve at half-maximal effect.

SMILES	Pf Dd2 growth
CCCC(=O)Nc1cc(C)c(O)c(-c2nc3ncccc3o2)c1	11%
O=C(c1ccccc1F)N1CCC2(CC1)C(=O)NN=C2c1ccncc1	-3%
COc1ccc(C(C)NC(=O)COc2ccc(NC(C)=O)cn2)cc1 (configuration not stated)	12%
Cc1cccc(N2CCN(C(=O)CCc3c(C)nc4c(c3C)c(=O)n(C)c(=O)n4C)CC2)c1C	20%
O=C(N1CCN(C/C=C/c2ccccc2)CC1)C12CNCC1CNC2 (configuration not stated)	-22%
CC1(c2ccccc2)N(Cc2cccnc2)C(=O)OC12CCN(C(=O)Cc1cccc(F)c1)CC2 (configuration not stated)	i
CCOC(=O)C1(Cc2cccc(C(F)(F)F)c2)CCN(Cc2ccc(COC)o2)CC1	8.9µM*
CCn1c(Cn2ccnc2C)nnc1C1CCN(C(=O)C2(N)CC2)CC1	8%
O=C(c1cscn1)N1CCCC2(CN[S+](=O)([O-])c3cccnc3O2)C1 (configuration not stated)	11%
COc1ccc2[nH]c3c(c2c1)CCNC31CCN(C(=O)c2ccncc2)CC1	i
Cc1cnn(C2(C(=O)O)CCN(C(=O)c3ncoc3C)CC2)c1	-6%
O=C1N[C@H](CC(=O)N2CCN(c3ccccn3)CC2)C(=O)Nc2ccccc21	-2%
CCN1CCN(Cc2nc3cc(NC(=O)c4cccc([N+](=O)[O-])c4)ccc3n2CC)CC1	7.9µM*
COc1ccc(CN2CC(Oc3ccc(F)cc3F)C2)cc1	-30%[44.1 µM]
CCc1nc2c(c(-c3ccc(Cl)cc3)n1)CN(C(=O)c1ccccc1Cl)CC2	-30%
Oc1ccc(-c2nc(C3CC3)nc3c2CN(Cc2ccccc2C(F)(F)F)CC3)cc1	2.5µM*!
CC(C)CNC(=O)c1cc2n(n1)CC(c1ccc3c(c1)OCO3)OC2 (configuration not stated)	i
COc1ccc(/C=C/C(=O)Nc2nc3n(n2)C(c2ccccc2)C=C(c2ccccc2)N3)cc1 (configuration not stated)	7.9µM*
CNC(=O)N1CCC(C2CCN(S(=O)(=O)c3cc(F)ccc3C)C2)CC1 (configuration not stated)	i
CCc1noc(-c2cn(C3CCCN(C(=O)c4ccc(F)cc4)C3)nn2)n1 (configuration not stated)	i
CCOc1ccc(NC(=O)C2CCCN(c3cn[nH]c(=O)c3)C2)cc1 (configuration not stated)	-8%
COCc1nc2nc(-c3ccccc3)c(-c3cccnc3)cc2n1C	-6%[44.1 µM]
O=C(Nc1ccc2c(N3CCCC3)ncnc2c1)c1cc(F)ccc1Cl	5µM*
Oc1ccc(-c2nc(-c3ccccc3)c(-c3ccc(Br)cc3)[nH]2)cc1	6.3µM*
COc1ccc(-c2ccc3ncn(Cc4ccccn4)c(=O)c3n2)cc1F	-10%[44.1 µM]
SMILES	Pf Dd2 growth
COC(=O)c1ccc2nc(C[C@@H]3C[C@@H](C(C)C)[C@H](CNCc4ccccc4O)C=C3C)[nH]c2c1	-12%
CCc1ccc(C2CC(=O)c3c([nH]c(C(=O)OCCOc4ccccc4)c3C)C2)cc1 (configuration not stated)	5µM*
COc1ccc(-c2nc3c(c(SCC(=O)Nc4ccccc4F)n2)Cc2cc(C)ccc2O3)cc1	19%
CCCCN1C(=O)c2ccccc2C(C(=O)Nc2nc(C)cs2)C12CCCC2 (configuration not stated)	5µM*
CCN(CC)C(=O)[C@@H]1CCC[C@@H](NC(=O)Nc2c(C)noc2C)CN(C)C(=O)C1	27%[44.1 µM]
O=C1CC(c2ccccc2)Cc2[nH]c(=O)c(C(=O)Nc3cccc(Cl)c3)cc21 (configuration not stated)	-13%
COCCOC1CCOC2(CCN(C(=O)c3cc(C)nn3C)CC2)C1 (configuration not stated)	-18%
NC(=O)C1CCN(c2ncncc2-c2nc(-c3ccccc3)no2)CC1	-21%
O=C(c1cccc(-n2cnnc2)c1)N1CCCC(Nc2ccc(F)c(F)c2)C1 (configuration not stated)	11%
COc1ccccc1N1CCN([C@H]2[C@@H]3OC[C@@H](O3)[C@@H](NC(=O)Nc3cccc(C#N)c3)[C@@H]2O)CC1	i
COc1ccc(Nc2ncnc3onc(-c4ccc(Cl)cc4)c23)cc1Cl	16%
COc1ccc(-c2nc3ccc(-c4ccc5c(c4)OCO5)cc3o2)c(OC)c1OC	-25%
O=C(Nc1ccccc1F)NC1CCN(C(=O)N2CC3CC(C2)[C@H]2CCCC(=O)N2C3)CC1 (some centres not stated)	-22%
O=C(Nc1ccc(-c2nnc3n2CCCC3)cc1)c1ccc[nH]c1=O	-2%
Cc1ccc(NC(=O)C2CCN(c3nnc(C)c4c(C)n(-c5ccccc5)nc34)CC2)c(Cl)c1	41%
Cc1ccc2nc(C3CCN(CC4CCCC4)CC3)[nH]c(=O)c2c1	11%[44.1 µM]
CC(=O)NCC(=O)N1C[C@@H](COCC2CC2)[C@H](c2ccncc2)C1	47%
CCn1cc(C(=O)NCc2ccccc2OC)c(=O)c2cc(S(=O)(=O)N3CCCCC3)ccc21	10µM*
COc1ccc(-c2cc([C@H]3CN4CC[C@H]3C[C@@H]4CNC(=O)C3CC3)nc(C)n2)cc1OC	i
CN1CC2(CCN(Cc3cccn3C)CC2)CC1C(=O)N1CCOCC1 (configuration not stated)	-26%
Cc1ccc(Cl)cc1-n1ncc2c(NCCc3ccccc3)ncnc21	i
COc1ccc(OC)c(NC(=O)c2nnn3c2COC(c2ccc(Cl)cc2)C3)c1 (configuration not stated)	-14%
CC(C)(C)OC(=O)N1CCC(n2c(=O)[nH]c3cccnc32)CC1	i
Cn1cc2c3c(cccc31)CN(C(=O)Cc1ccccc1F)CC2	-6%
CC(C)c1ccc(OCC(=O)NCC(c2ccc(Cl)cc2)N2CCOCC2)cc1 (configuration not stated)	10µM*
SMILES	Pf Dd2 growth
COc1cccc(CNC(=O)c2cc(-c3cccc(OC)c3)n[nH]2)c1	10%
O=C(Nc1ccc2c(c1)CN(Cc1ccc(Cl)cc1)C(=O)CO2)c1ccccc1	-14%
COc1ccc(C(=O)NC2CCN(c3cn[nH]c(=O)c3)CC2)c(OC)n1	i
CNC(=O)c1cccc(-c2cnc3[nH]cc(CC(=O)N(C)c4ccccc4)c3c2)c1	-5%[44.1 µM]
O=C(NC1CCCN(c2cc(N3CCCC3)ncn2)C1)c1cccs1 (configuration not stated)	-4%[5.79 µM]
Cn1ccc2c(C(=O)NCc3cccnc3)nc(-c3cccnc3)cc21	26%[44.1 µM]
Cc1onc(-c2cnn(C)c2NCCc2ccccc2)c1C(=O)N1CCCC(C(N)=O)C1 (configuration not stated)	-17%[44.1 µM]
COCCO[C@H]1C(=O)N(C2CCN(C(=O)CC(F)(F)F)CC2)[C@H]1c1ccncc1	4%

Source: PubChem
